Kir21 inh: inhibitors of mouse Kir2.1 inward-rectifier potassium channel | B-score at 10 µM | Inward rectifier potassium channel 2 (Mus musculus), P35561 | 0.85% of 310,000 active | HEK293-Kir2.1, FluxOR thallium flux fluorescence; stronger effect = lower value | AID 1672, 2009;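 active means fluorescence ratio B-score at or below minus 3 SD of library scores, with starting-brightness B-score within 2 SD, cut at about -4.2 in these data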;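 further: channel flux triggered by added potassium and thallium sulfate stimulus; B-score of peak minus minimum fluorescence over baseline after thallium stimulus; more negative B-score means stronger Kir2.1 block with less thallium influx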
Target sequence (P35561 whole entry, looked up): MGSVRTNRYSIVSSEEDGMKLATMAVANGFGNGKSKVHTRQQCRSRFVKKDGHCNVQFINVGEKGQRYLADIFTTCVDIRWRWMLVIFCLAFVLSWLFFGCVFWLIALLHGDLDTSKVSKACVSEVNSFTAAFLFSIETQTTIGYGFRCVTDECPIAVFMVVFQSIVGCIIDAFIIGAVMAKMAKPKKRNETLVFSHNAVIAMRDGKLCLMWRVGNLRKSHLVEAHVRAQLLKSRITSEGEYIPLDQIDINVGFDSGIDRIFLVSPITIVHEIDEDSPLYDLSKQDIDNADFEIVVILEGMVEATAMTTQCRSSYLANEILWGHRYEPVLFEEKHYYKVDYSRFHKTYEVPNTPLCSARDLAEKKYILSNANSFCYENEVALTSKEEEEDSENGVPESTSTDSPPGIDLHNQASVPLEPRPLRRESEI
ANO1 block: TMEM16A chloride channel inhibitors, primary screen, cell-based, HTS; Anoctamin-1 (Mus musculus), Q8BHY3; HEK293 TMEM16A/YFP iodide influx fluorescence, ionomycin; normalized B-score (activity score, 25-100; higher = stronger inhibition) at 10 µM; 1.2% of 310,000 active; AID 588511, 2011;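 active means ratio plate-corrected score three or more library SD toward inhibition, starting fluorescence score within five deviations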;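 further: score derived from kinetic fluorescence span divided by baseline fluorescence per well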
CHT allo act: CHT positive allosteric modulators, primary screen, cell-based, membrane potential dye, choline EC20; High affinity choline transporter 1 (Homo sapiens), Q9GZV3; CHT-expressing cells; stronger effect = higher value; LV-AA mutant CHT in HEK293 cells; B-score at 10 µM; 0.49% of 310,000 active; AID 488977, 2010;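 active means initial fluorescence not abnormally high and integrated response B-score, plate-corrected, over 3 SD above library mean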
TMEM16A act: TMEM16A chloride channel activators or potentiators, primary screen, cell-based, HTS. HEK293 TMEM16A/YFP-H148Q/I152L, iodide quench fluorescence; stronger effect = lower value. B-score at 10 µM. 0.3% of 340,000 active;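 active means fluorescence-ratio B-score plate-corrected deviation score at least 3 library SD below zero, with starting fluorescence score within 5 deviations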;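 further: channel opened by trigger with iodide after compound preincubation; score built on the fluorescence ratio of max minus min over baseline; more negative score means more quench and so TMEM16A activation or potentiation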
Rce1 inhib: yeast Rce1p protease inhibitors, primary screen, biochemical, fluorescence, cell-free homogeneous; yeast membranes, quenched prenylated peptide cleavage fluorescence; AID 2563, 2010; calls only; 0.27% of 290,000 active;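 active means fall in fluorescence gain of 50% or more versus controls, with final raw signal at or below 3038400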
CHT block: inhibitors of human choline transporter CHT | High affinity choline transporter 1 (Homo sapiens), Q9GZV3 | CHT-expressing cells, membrane potential dye, choline response; stronger effect = lower value | B-score at 10 µM | 0.86% of 310,000 active | AID 488975, 2010;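 active means B-score over 3 SD under the library average, and starting fluorescence ratio not unusually high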;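 further: choline stimulus applied at its EC90 after an EC20 pre-addition; B-score computed on integrated fluorescence ratio after choline addition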
CHT act confirm: CHT activators, confirmation, cell-based, membrane potential dye, duplicate; CHT-expressing cells, membrane potential dye fluorescence (FDSS); % of choline EC20–EC90 response window; HEK293 expressing CHT LV-AA mutant; choline added at its EC20; shares compounds with CHT allo act; 91% of 2,500 active; activation, % at 10 µM;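 active means primary screen active, with duplicate mean activation above negative control mean plus 3 SD, cut at about 11% in these data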
HEK293 MP dye: membrane potential response in parental HEK293 cells, counter-screen for CHT activator project, cell-based, membrane potential dye; shares compounds with CHT allo act; membrane potential dye fluorescence (FDSS); measured after EC20 choline addition; ratio readout change at 10 µM, hits read low; AID 623908, 2012; 62% of 2,500 active;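 active means duplicate-averaged ratio beyond 3 SD from buffer wells, up or down, though filed actives are nearly all decreases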
Hits are given with their value; n = inactive; x = not tested or not shown. Shown are actives, neighbours in structure and some others; about 3.2% of the full set was active somewhere.

SMILES	Kir21 inh	ANO1 block	CHT allo act	TMEM16A act	Rce1 inhib	CHT block	CHT act confirm	HEK293 MP dye
COCCNC(=O)c1ccccc1NC(=O)CCSc1ccccc1	n	n	n	n	n	n	x	x
O=C(O)CCc1nn2cnc3sc4c(c3c2nc1=O)CCCC4	n	n	n	n	n	n	54	-43
C=C(C)COc1ccc2c(C)c(CCC(=O)NC3CC3)c(=O)oc2c1	n	n	n	n	n	n	x	x
CCCCCCSc1ccc([C@H]2N[C@@](CC(C)C)(C(=O)OC)[C@H]3C(=O)N(C)C(=O)[C@@H]23)cc1OC	n	n	7.2	n	n	n	18	n
Cc1cccc(OCC(=O)Nc2ccccc2N2CCN(C)CC2)c1	n	n	11	n	n	n	36	n
CCOc1ccc(S(=O)(=O)N2CCC(C(=O)N3CCc4ccccc4C3)CC2)cc1	n	n	n	n	n	n	x	x
Cc1nnc(C)c2c(C)n(Cc3ccc4c(c3)OCO4)c(C)c12	n	n	8.1	n	n	n	54	-45
CCOC(=O)N1CCN(c2c(N3CCN(c4ccc(F)cc4)CC3)c(=O)c2=O)CC1	n	n	n	n	n	n	x	x
OCCNc1nc(N2CCN(Cc3ccccc3)CC2)nc2ccccc12	n	n	n	n	n	n	59.5	-71.9
CCc1ccccc1NC(=O)c1ccc(-c2csc(C)n2)cc1	n	n	n	n	n	n	n	n
C=CC[n+]1c(-c2ccc(Cl)cc2Cl)csc1Nc1c(C)n(C)n(-c2ccccc2)c1=O	n	n	8.4	n	n	n	n	n
COC(=O)c1cc(C(=O)N2CCN(c3ccccc3OC)CC2)cc([N+](=O)[O-])c1	n	n	6.8	n	n	n	13	n
CN1CCN(c2ccc(S(=O)(=O)N3CCCCC3)cc2NC(=O)c2ccc(C#N)cc2)CC1	n	n	n	n	n	n	n	n
O=C(NCc1ccccc1)c1ccc2c(=O)[nH]c3c(C(=O)NCC4CCCO4)sc(=S)n3c2c1 (configuration not stated)	n	n	n	n	n	n	x	x
COc1ccc(Cn2c(-c3ccc(Br)cc3)c[n+]3ccccc23)cc1	n	n	9.6	n	n	n	70	-60
Cc1cc(NCc2ccco2)nc2cc(O)ccc12	n	n	8.6	n	n	n	29	-42
Cc1ccc(C(C)C)c(OCc2nn(CC(=O)c3ccc(OC(F)F)cc3)c3[n+]2CCCCC3)c1	n	n	9.8	n	n	n	n	n
CN(C)c1nc(-c2cn(CCC#N)c3ccccc23)cs1	n	n	n	n	n	n	x	x
CCN(CC)CCCNC(=O)CCC(=O)Nc1ccc2nc(N3CCCCC3)cc(C)c2c1	n	n	n	n	n	n	x	x
COc1ccc(C[C@H]2CN3C(=NC[C@@H]3C)N2CCNC(=O)CCC2CCCCC2)cc1	n	n	n	n	n	n	n	n
CCOC(=O)c1c(NC(=O)c2ccccc2N(C)S(=O)(=O)c2ccccc2)sc2c1CCCC2	n	n	n	n	n	n	x	x
Cn1c(=O)c(=O)n(C)c2cc(S(=O)(=O)N3CCN(C4CCCCC4)CC3)ccc21	n	n	13	n	n	n	106	-50
CSc1nnc2c(n1)OC(C)=Nc1ccccc1-2	n	n	n	n	n	n	40.7	-40.6

Bioassay records: PubChem, several laboratories
